NALP3 yeast inh: NALP3 inhibition in yeast. Yeast reconstituted NLRP3/ASC/caspase-1, beta-gal luminescence, 24 h. inhibition, % at 10 µM. 330,000 compounds, 0.39% hits;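 active = inhibition of 50% or more; inactive = inhibition below 50%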;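 note: plate controls were induced DMSO wells for no effect and uninduced yeast grown without galactose for full effect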
tim23-1 inh: growth inhibitors of tim23-1 mutant yeast; S. cerevisiae tim23-1 growth, BacTiter-Glo luminescence, 24 h; inhibition, % at 20 µM; 330,000 compounds, 1.3% hits;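 active = growth inhibition of the mutant yeast at or above 50%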;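 note: temperature-sensitive mutant grown at 25 °C; plate controls were DMSO-treated mutant yeast for no effect and medium wells lacking yeast for full effect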
tim10-1 inh: growth inhibitors of tim10-1 mutant yeast | S. cerevisiae tim10-1 ts strain growth, BacTiter-Glo, 24 h | inhibition, % at 20 µM | 330,000 compounds, 2.2% hits | AID 463190;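 active = inhibition of at least 40%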;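 note: mutant grown at 25 °C; 0% = DMSO wells with yeast and 100% = wells holding no yeast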
NALP1 yeast inh: inhibitors of NALP1 inflammasome in yeast. S. cerevisiae NALP1/ASC/caspase-1 growth, X-gal OD620, 72 h. inhibition, % at 10 µM. 280,000 compounds, 0.61% hits. AID 2071; in the data active = inhibition mostly above about 24%, no sharp cut-off; inactive = mostly below about 32%
TIM10 inh: TIM10 yeast growth inhibition | AID 463195 | 330,000 compounds, 1.4% hits | S. cerevisiae TIM10 strain growth, BacTiter-Glo luminescence, 24 h | inhibition, % at 10 µM;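 active = inhibition of 40% or more at the single tested concentration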;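 note: wild-type TIM10 isogenic control strain grown at permissive 25 °C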
tim10-1 confirm: confirmation of tim10-1 mutant yeast growth inhibitors. shares compounds with tim10-1 inh. S. cerevisiae tim10-1 ts strain growth, BacTiter-Glo, 24 h. inhibition, % at 20 µM. 7,400 compounds, 56% hits;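 active = inhibition of yeast growth at or above a set limit in either of two repeat tests at 20 µM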;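 note: tim10-1 mutant grown at permissive 25 °C to find synthetic lethal compounds; 0% = DMSO yeast wells and 100% = medium wells without yeast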
The depositor's hits bear a star; nt = no result given. The list is not random: actives were taken first. Their share in the collection is about 4%.

SMILES	NALP3 yeast inh	tim23-1 inh	tim10-1 inh	NALP1 yeast inh	TIM10 inh	tim10-1 confirm
CCc1ccc(NC(=S)N(Cc2ccccc2)Cc2ccccn2)cc1	0	36	48*	6	34	35*
COc1ccc(CNc2ccc(S(N)(=O)=O)cc2)cc1	17	5	8	22	1	nt
N#Cc1c(NC(=O)COC(=O)c2ccc(O)cc2O)sc2c1CCC2	9	-7	-20	nt	-7	nt
CC1(C)C(C=C(Cl)Cl)C1C(=O)Nc1ccc(S(=O)(=O)Nc2ncccn2)cc1 (centres undefined)	4	-2	-16	-17	2	nt
O=C1CC(Sc2nnc(-c3ccccc3O)o2)C(=O)N1c1ccccc1 (centres undefined)	17	38	26	-10	35	nt
Cn1cncc1C#Cc1c(C=O)[nH]c2ccccc12	7	44	-2	nt	18	nt
CCOc1cccc(-c2nnc3sc(C4CCCCC4)nn23)c1	-20	40	41*	-15	31	13
COc1ccc(/C=C/C(=O)C2CC2)cc1Cn1nc(C)c([N+](=O)[O-])c1C	21	25	47*	-1	24	37*
Cc1ccc(C(=O)Cn2c(NCCO)nc3ccccc32)cc1	-4	0	2	26	-1	nt
CCOC(=O)/C(=C\c1ccccc1)NC(=O)c1ccccc1	-18	21	31	-1	22	nt
CCn1c(=O)c(C(=O)NCCCc2ccccc2)c(O)c2ccccc21	15	0	-36	-2	-15	nt
COc1cc(OC)c(C(=O)O/N=C(\N)c2ccc(C)cc2)cc1OC	16	36	46*	9	33	49*
COc1ccccc1-c1nc(C(=O)NCC2CCCO2)cc2c1[nH]c1ccccc12 (centres undefined)	5	47	43*	19	22	32
COc1ccnc(Oc2ccccc2)c1C(=O)N/C=N/OCc1ccccc1F	14	22	27	-2	26	nt
O=[N+]([O-])c1cc(/C=N/O)ccc1SCc1ccccc1Cl	14	16	47*	1	35	22
O=C(/C=C/c1cccc(Oc2ccccc2)c1)N1CCOCC1	12	5	43*	5	5	12
COc1ccc2[nH]c(=O)c(CN(Cc3nnnn3Cc3ccco3)C3CCCCC3)cc2c1	4	19	5	12	-4	nt
N#Cc1sc(NCc2ccccc2)nc1Cl	4	40	41*	-7	11	22
CCc1ccccc1OCC(=O)Nc1cccc(S(=O)(=O)N2CCCC2)c1	-6	30	42*	nt	15	26
CC1CCCC(NC(=O)COC(=O)Cc2ccc(Cl)cc2)C1C (centres undefined)	1	29	7	nt	4	nt
O=C1N/C(=N\c2ccccn2)SC1Cc1ccc(Cl)cc1 (centres undefined)	6	-10	8	-6	-4	nt
CC(NC(=O)CSc1nnc(-c2cccnc2)n1N)c1ccccc1 (centres undefined)	2	14	-1	-42	-32	nt
CCOc1ccc(NC(=O)C(C)Oc2ccccc2C(=O)Nc2cccc(Cl)c2Cl)cc1 (centres undefined)	10	10	41*	5	19	10
O=C(Nc1ccccc1)Nc1ccc(Br)c(Cl)c1	37	-11	-8	42	-4	nt
c1ccc(-c2ccccc2-c2nc(-c3cccnc3)no2)cc1	11	-3	45*	-5	1	13
SMILES	NALP3 yeast inh	tim23-1 inh	tim10-1 inh	NALP1 yeast inh	TIM10 inh	tim10-1 confirm
CC(Sc1nnc(NC2CCCCC2)s1)C(=O)Nc1ccc2c(c1)C(=O)c1ccccc1C2=O (centres undefined)	24	23	42*	33	17	19
CCN(CC)c1ncn(Cc2c(Cl)cccc2Cl)c2ncnc1-2	11	39	42*	10	9	36*
CC1=C(C(=O)Nc2cccc(C(=O)NC3CCCC(C)C3C)c2)SCCO1 (centres undefined)	14	40	49*	12	5	10
Cc1cccc2sc(N(CCCN(C)C)C(=O)c3ccc(C(=O)c4ccccc4)cc3)nc12	10	3	43*	5	27	7
CCC(C)c1ccc(NC(=O)CN(C)CC(=O)Nc2cccc(OC)c2)cc1 (centres undefined)	13	20	-3	8	8	nt
Cc1c(OCC(=O)NCc2cccnc2)ccc2c3c(c(=O)oc12)CCCC3	9	-3	-7	1	0	nt
CN1C(C(=O)Nc2ccc(OC(F)(F)F)cc2)=CC(c2cccs2)=NS1(=O)=O	0	39	41*	21	40	39*
Cc1cc2nc(Sc3c([N+](=O)[O-])nc(C)n3Cc3ccccc3)[nH]c2cc1C	19	37	43*	14	25	39*
COc1cccc(Oc2nnnn2-c2ccccc2)c1	-56	34	42*	-17	22	33*
O=C(Nc1ccccc1)C1(c2ccccc2)CC1(Cl)Cl (centres undefined)	18	28	18	26	28	nt
COc1cc(OC)cc(C(=O)Nc2nnc(NC(=S)Nc3ccccc3)s2)c1	18	9	18	4	20	nt
COc1ccc(CN(CCN(C)C)c2ccccn2)cc1	2	6	-15	18	6	nt
Cc1c(C(=O)OC2CCCCC2)sc2nc[nH]c(=O)c12	-7	23	40*	22	20	13
CC1CCN(C(=S)c2cn(Cc3cccc(F)c3)c3ccccc23)CC1	5	11	41*	14	34	20
O=C(Nc1ccccc1)c1ccc(-c2ccccc2C(F)(F)F)o1	28	40	44*	43	20	27
CCCc1cc(-c2n[nH]c(=S)n2-c2cccc(C)c2)cs1	18	49	46*	29	28	39*
C=CCOC(=O)/C(=C\c1ccccc1)NC(=O)c1ccc(C)cc1	-17	21	40*	11	25	27
CCCN1C(=O)S/C(=C/c2ccc(N3CCOCC3)o2)C1=O	25	32	41*	11	23	38*
O=C(ON=C1CCN(S(=O)(=O)c2ccccc2)CC1)c1ccc(F)cc1	-2	46	52*	1	37	54*
COc1ccccc1NC(=O)C(C)OC(=O)/C=C/c1ccc2ccccc2n1 (centres undefined)	9	46	52*	nt	14	30*
CC(=O)N(C(C)=O)c1c(C#N)c(C)n(-c2ccccc2)c1C(=O)c1ccccc1	19	37	41*	19	20	20
COc1ccc(C2=NN(C(=O)COC(=O)c3ccc(NC(=O)CC#N)cc3)C(c3ccco3)C2)cc1 (centres undefined)	7	22	12	nt	16	nt
CN(CC(=O)O/N=C(\N)c1ccc(Br)cc1)S(=O)(=O)c1ccccc1	28	9	50*	16	-4	43*
